Measured values from PubChem BioAssay.
A number with no mark means an inactive call. Activity calls are given as the source filed them. Cut-off read from the data, not from the text of the source: active = fold change permeability below about 0.7 or above about 1.3; inactive = in between.

Assay: compounds altering in vitro BBB leakiness – cell-based, FITC-avidin fluorescence, HTS, primary screen (AID 1963498); note: test concentration not given here
Conditions: brain endothelial barrier, actives lie on both sides

SMILES | fold change permeability
N[C@@H](CC(=O)N1CCN(C(c2ccc(F)cc2)c2ccc(F)cc2)CC1)C(=O)N1Cc2ccccc2C1 | 1.1
O=C(O)c1cc2cc(Cc3cccnc3)ccc2o1 | 0.8
CCO/C([O-])=N/c1c[n+](N2CCOCC2)no1 | 0.8
O=C(O)CCC(C(=O)O)N1C(=O)c2ccccc2C1=O (centres undefined) | 1
CNC(=O)Oc1ccc2c(c1)[C@]1(C)CCN(C)[C@@H]1N2C | 0.8
CC(C)(Sc1ccc(CCN(CCCCC2CCCCC2)C(=O)NC2CCCCC2)cc1)C(=O)O | 1
CN1C2CCCC1CC(NC(=O)c1nn(C)c3ccccc13)C2 (centres undefined) | 1.4 (active)
C[C@@H](CN1CCC(Cc2ccccc2)CC1)[C@@H](O)c1ccc(O)cc1 | 1.3 (active)
CNc1cc(NS(=O)(=O)c2ccc(N)cc2)nc(NC)n1 | 0.7 (active)
OC(CCN1CCCCC1)(c1ccccc1)C1CCCCC1 (centres undefined) | 0.8
N#CC(C#N)=C(N)/C(C#N)=C/c1ccc(O)cc1 | 0.7 (active)
CN(C)CCCNC(=O)c1ccc(-c2cc(O)c3ncccc3c2)cc1 | 0.8
CCN(CC)S(=O)(=O)Nc1cccc(-c2ccc3c(NC(=O)C4CC4)n[nH]c3c2)c1 | 1.6 (active)
N=C(N)SCCc1cnc[nH]1 | 0.7 (active)
CCCC1O[C@@H]2C[C@H]3[C@@H]4CCC5=CC(=O)C=C[C@]5(C)[C@H]4[C@@H](O)C[C@]3(C)[C@]2(C(=O)CO)O1 (some centres undefined) | 1.1
CC(N)=O | 0.9
NCCS | 0.9
O=C1N(c2ccccc2)c2ccccc2C1(Cc1ccncc1)Cc1ccncc1 | 0.9
O=C(/C=C/c1ccc(O)c(O)c1)OCCc1ccccc1 | 1
COc1cc2ncnc(-n3nc(-c4ccccn4)nc3N)c2cc1OC | 2 (active)

SMILES | fold change permeability
Clc1ccc(N2CCN(Cc3c[nH]c4ncccc34)CC2)cc1 | 1.4 (active)
NC1=NCC2c3ccccc3Cc3ccccc3N12 (centres undefined) | 0.8
CC(=O)OCC(CCn1cnc2cnc(N)nc21)COC(C)=O | 0.9
CCCCCCN(CCCCCC)C(=O)Cc1c(-c2ccc(F)cc2)[nH]c2ccccc12 | 1.4 (active)
CN=C(N)NCCC[C@H](N)C(=O)O | 0.8
O=C(O)c1cc(=O)c2ccccc2[nH]1 | 1.6 (active)
Cc1cc(C(C)(C)C)c(O)c(C)c1CC1=NCCN1 | 0.8
COc1cc(N2CCN(C)CC2)ccc1Nc1nccc(-c2cn(C)c3cnccc23)n1 | 1.2
CN1CCN(c2nc3cc(C(F)(F)F)ccc3n3cccc23)CC1 | 1.7 (active)
C[C@]12CC[C@@H]3c4ccc(O)cc4CC[C@H]3[C@@H]1CCC2=O | 0.9
COC(=O)C(N)Cc1ccc(Cl)cc1 (centres undefined) | 1.1
CC1CNc2c(cccc2S(=O)(=O)N[C@@H](CCCN=C(N)N)C(=O)N2CC[C@@H](C)C[C@@H]2C(=O)O)C1 (some centres undefined) | 0.9
CC1(C)CCC2=C(O1)c1ccccc1C(=O)C2=O | 1.8 (active)
COc1cc(O)c(C)c(O)c1C(=O)CCc1ccccc1 | 1.8 (active)
C[C@@](Cc1ccc(O)c(O)c1)(NN)C(=O)O | 1.2
CCN1CCCC1CNC(=O)c1cc(S(=O)(=O)CC)c(N)cc1OC (centres undefined) | 0.7 (active)
Cc1ccc(N(CC2=NCCN2)c2cccc(O)c2)cc1 | 1.1
CN(C)CC(O)Cn1c2ccc(Br)cc2c2cc(Br)ccc21 (centres undefined) | 1.5 (active)
NO | 1.1
